Assay results taken from the supplement of paper PMC4466140.

Each binder was assayed against AgAbp1 (assay: SPOT peptide array binding signal intensity (averaged, normalized) (arbitrary units (background-subtracted, floor 0; scale differs between SH3 domains)); higher = stronger binding of the SH3 domain to the peptide).
Method in brief: (§1)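 GST-fused SH3 domains, from four yeast species, were produced in E. coli BL21(DE3) and captured on glutathione Sepharose. Membranes of cellulose carrying synthetic 15-mer peptides, in which cysteines had been replaced by serines, were exposed to each domain at 10 μg/ml overnight at 4°C in TBS-based blocking buffer. After anti-GST antibody, an HRP anti-mouse secondary and luminol, spots were imaged and quantified using Genespotter. Binding signal is normalized and background-subtracted spot intensity, averaged over replicates, in arbitrary units that differ between domains.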
For FYHRPAPKPPVTKKV, the “SPOT peptide array binding signal intensity” value was 250.

Each binder was assayed against AgBbc1 in the same assay as above.
Method in brief: as §1
FYHRPAPKPPVTKKV was tested, and the “SPOT peptide array binding signal intensity” value was 123.

The binders below were run against AgBem1-D1 in the same assay as above.
Method in brief: as §1
With FYHRPAPKPPVTKKV the “SPOT peptide array binding signal intensity” value was 68.

These binders were tested against AgBzz1-D1 in the same assay as above.
Method in brief: as §1
FYHRPAPKPPVTKKV was tested, and the “SPOT peptide array binding signal intensity” value was 89.

These binders were tested against AgBzz1-D2 in the same assay as above.
Method in brief: as §1
With FYHRPAPKPPVTKKV the “SPOT peptide array binding signal intensity” value was 65.

What follows are binders tested against AgCyk3 in the same assay as above.
Method in brief: as §1
For FYHRPAPKPPVTKKV, the “SPOT peptide array binding signal intensity” value was 6.

What follows are binders tested against AgFus1 in the same assay as above.
Method in brief: as §1
For FYHRPAPKPPVTKKV, the “SPOT peptide array binding signal intensity” value was no more than 0.

These binders were tested against AgHof1 in the same assay as above.
Method in brief: as §1
FYHRPAPKPPVTKKV was tested, and the “SPOT peptide array binding signal intensity” value was 3.

The binders below were run against AgHse1 in the same assay as above.
Method in brief: as §1
In the case of FYHRPAPKPPVTKKV, the “SPOT peptide array binding signal intensity” value is reported as no more than 0.

These binders were tested against AgLsb1 in the same assay as above.
Method in brief: as §1
FYHRPAPKPPVTKKV was tested, and the “SPOT peptide array binding signal intensity” value was 138.

What follows are binders tested against AgLsb4 in the same assay as above.
Method in brief: as §1
In the case of FYHRPAPKPPVTKKV, the “SPOT peptide array binding signal intensity” value is reported as no more than 0.

What follows are binders tested against AgMyo5 in the same assay as above.
Method in brief: as §1
In the case of FYHRPAPKPPVTKKV, the “SPOT peptide array binding signal intensity” value is reported as 38.8.

What follows are binders tested against AgNbp2 in the same assay as above.
Method in brief: as §1
With FYHRPAPKPPVTKKV the “SPOT peptide array binding signal intensity” value was 1040.

The binders below were run against AgRvs167 in the same assay as above.
Method in brief: as §1
In the case of FYHRPAPKPPVTKKV, the “SPOT peptide array binding signal intensity” value is reported as 1.33.

Each binder was assayed against AgSho1 in the same assay as above.
Method in brief: as §1
For FYHRPAPKPPVTKKV, the “SPOT peptide array binding signal intensity” value was no more than 0.

What follows are binders tested against AgSla1-D1-D2 in the same assay as above.
Method in brief: as §1
FYHRPAPKPPVTKKV was tested, and the “SPOT peptide array binding signal intensity” value was no more than 0.

The binders below were run against AgSla1-D3 in the same assay as above.
Method in brief: as §1
With FYHRPAPKPPVTKKV the “SPOT peptide array binding signal intensity” value was 6.5.

Each binder was assayed against CaAbp1-D1 in the same assay as above.
Method in brief: as §1
In the case of FYHRPAPKPPVTKKV, the “SPOT peptide array binding signal intensity” value is reported as 281.

Each binder was assayed against CaAbp1-D2 in the same assay as above.
Method in brief: as §1
In the case of FYHRPAPKPPVTKKV, the “SPOT peptide array binding signal intensity” value is reported as 269.

These binders were tested against CaBbc1 in the same assay as above.
Method in brief: as §1
With FYHRPAPKPPVTKKV the “SPOT peptide array binding signal intensity” value was 454.

The binders below were run against CaBem1-D1 in the same assay as above.
Method in brief: as §1
With FYHRPAPKPPVTKKV the “SPOT peptide array binding signal intensity” value was 364.

Each binder was assayed against CaBzz1-D1 in the same assay as above.
Method in brief: as §1
In the case of FYHRPAPKPPVTKKV, the “SPOT peptide array binding signal intensity” value is reported as 2440.

Each binder was assayed against CaBzz1-D2 in the same assay as above.
Method in brief: as §1
With FYHRPAPKPPVTKKV the “SPOT peptide array binding signal intensity” value was 529.

These binders were tested against CaCyk3 in the same assay as above.
Method in brief: as §1
In the case of FYHRPAPKPPVTKKV, the “SPOT peptide array binding signal intensity” value is reported as 10.5.

What follows are binders tested against CaFus1 in the same assay as above.
Method in brief: as §1
For FYHRPAPKPPVTKKV, the “SPOT peptide array binding signal intensity” value was no more than 0.

Each binder was assayed against CaHof1 in the same assay as above.
Method in brief: as §1
For FYHRPAPKPPVTKKV, the “SPOT peptide array binding signal intensity” value was no more than 0.

What follows are binders tested against CaHse1 in the same assay as above.
Method in brief: as §1
FYHRPAPKPPVTKKV was tested, and the “SPOT peptide array binding signal intensity” value was no more than 0.

Each binder was assayed against CaLsb1 in the same assay as above.
Method in brief: as §1
For FYHRPAPKPPVTKKV, the “SPOT peptide array binding signal intensity” value was 3.

Each binder was assayed against CaLsb4 in the same assay as above.
Method in brief: as §1
For FYHRPAPKPPVTKKV, the “SPOT peptide array binding signal intensity” value was no more than 0.

These binders were tested against CaMyo5 in the same assay as above.
Method in brief: as §1
For FYHRPAPKPPVTKKV, the “SPOT peptide array binding signal intensity” value was 8.

These binders were tested against CaNbp2 in the same assay as above.
Method in brief: as §1
FYHRPAPKPPVTKKV was tested, and the “SPOT peptide array binding signal intensity” value was 843.

The binders below were run against CaRvs167 in the same assay as above.
Method in brief: as §1
For FYHRPAPKPPVTKKV, the “SPOT peptide array binding signal intensity” value was 3.

What follows are binders tested against CaRvs167-3 in the same assay as above.
Method in brief: as §1
For FYHRPAPKPPVTKKV, the “SPOT peptide array binding signal intensity” value was no more than 0.

These binders were tested against CaSho1 in the same assay as above.
Method in brief: as §1
With FYHRPAPKPPVTKKV the “SPOT peptide array binding signal intensity” value was no more than 0.

What follows are binders tested against CaSla1-D1-D2 in the same assay as above.
Method in brief: as §1
With FYHRPAPKPPVTKKV the “SPOT peptide array binding signal intensity” value was 105.

These binders were tested against CaSla1-D3 in the same assay as above.
Method in brief: as §1
FYHRPAPKPPVTKKV was tested, and the “SPOT peptide array binding signal intensity” value was 45.2.

What follows are binders tested against ScAbp1 in the same assay as above.
Method in brief: as §1
With FYHRPAPKPPVTKKV the “SPOT peptide array binding signal intensity” value was 87.5.

Each binder was assayed against ScBbc1 in the same assay as above.
Method in brief: as §1
With FYHRPAPKPPVTKKV the “SPOT peptide array binding signal intensity” value was 330.

Each binder was assayed against ScBem1-D1 in the same assay as above.
Method in brief: as §1
With FYHRPAPKPPVTKKV the “SPOT peptide array binding signal intensity” value was 4.

These binders were tested against ScBzz1-D1 in the same assay as above.
Method in brief: as §1
For FYHRPAPKPPVTKKV, the “SPOT peptide array binding signal intensity” value was 678.

These binders were tested against ScBzz1-D2 in the same assay as above.
Method in brief: as §1
With FYHRPAPKPPVTKKV the “SPOT peptide array binding signal intensity” value was 39.

Each binder was assayed against ScCyk3 in the same assay as above.
Method in brief: as §1
For FYHRPAPKPPVTKKV, the “SPOT peptide array binding signal intensity” value was no more than 0.

These binders were tested against ScFus1 in the same assay as above.
Method in brief: as §1
For FYHRPAPKPPVTKKV, the “SPOT peptide array binding signal intensity” value was no more than 0.

Each binder was assayed against ScHof1 in the same assay as above.
Method in brief: as §1
For FYHRPAPKPPVTKKV, the “SPOT peptide array binding signal intensity” value was no more than 0.

The binders below were run against ScHse1 in the same assay as above.
Method in brief: as §1
In the case of FYHRPAPKPPVTKKV, the “SPOT peptide array binding signal intensity” value is reported as no more than 0.

The binders below were run against ScLsb1 in the same assay as above.
Method in brief: as §1
In the case of FYHRPAPKPPVTKKV, the “SPOT peptide array binding signal intensity” value is reported as 32.5.

Each binder was assayed against ScLsb2 in the same assay as above.
Method in brief: as §1
In the case of FYHRPAPKPPVTKKV, the “SPOT peptide array binding signal intensity” value is reported as 106.

What follows are binders tested against ScLsb3 in the same assay as above.
Method in brief: as §1
In the case of FYHRPAPKPPVTKKV, the “SPOT peptide array binding signal intensity” value is reported as 53.

These binders were tested against ScLsb4 in the same assay as above.
Method in brief: as §1
In the case of FYHRPAPKPPVTKKV, the “SPOT peptide array binding signal intensity” value is reported as 3.

Each binder was assayed against ScMyo3 in the same assay as above.
Method in brief: as §1
With FYHRPAPKPPVTKKV the “SPOT peptide array binding signal intensity” value was 284.

Each binder was assayed against ScMyo5 in the same assay as above.
Method in brief: as §1
In the case of FYHRPAPKPPVTKKV, the “SPOT peptide array binding signal intensity” value is reported as 459.

The binders below were run against ScNbp2 in the same assay as above.
Method in brief: as §1
For FYHRPAPKPPVTKKV, the “SPOT peptide array binding signal intensity” value was 1680.

Each binder was assayed against ScPex13 in the same assay as above.
Method in brief: as §1
In the case of FYHRPAPKPPVTKKV, the “SPOT peptide array binding signal intensity” value is reported as 530.

The binders below were run against ScRvs167 in the same assay as above.
Method in brief: as §1
For FYHRPAPKPPVTKKV, the “SPOT peptide array binding signal intensity” value was 12.8.

These binders were tested against ScSho1 in the same assay as above.
Method in brief: as §1
For FYHRPAPKPPVTKKV, the “SPOT peptide array binding signal intensity” value was 12.

The binders below were run against ScSla1-D1-D2 in the same assay as above.
Method in brief: as §1
In the case of FYHRPAPKPPVTKKV, the “SPOT peptide array binding signal intensity” value is reported as 238.

Each binder was assayed against ScSla1-D3 in the same assay as above.
Method in brief: as §1
FYHRPAPKPPVTKKV was tested, and the “SPOT peptide array binding signal intensity” value was 475.

These binders were tested against SpAbp1-D1 in the same assay as above.
Method in brief: as §1
FYHRPAPKPPVTKKV was tested, and the “SPOT peptide array binding signal intensity” value was 50.5.

The binders below were run against SpBbc1 in the same assay as above.
Method in brief: as §1
FYHRPAPKPPVTKKV was tested, and the “SPOT peptide array binding signal intensity” value was 19.2.

These binders were tested against SpBzz1-D1 in the same assay as above.
Method in brief: as §1
For FYHRPAPKPPVTKKV, the “SPOT peptide array binding signal intensity” value was 647.

These binders were tested against SpBzz1-D2 in the same assay as above.
Method in brief: as §1
With FYHRPAPKPPVTKKV the “SPOT peptide array binding signal intensity” value was 2.5.

What follows are binders tested against SpCyk3 in the same assay as above.
Method in brief: as §1
In the case of FYHRPAPKPPVTKKV, the “SPOT peptide array binding signal intensity” value is reported as 2.

Each binder was assayed against SpHof1 in the same assay as above.
Method in brief: as §1
FYHRPAPKPPVTKKV was tested, and the “SPOT peptide array binding signal intensity” value was 12.5.

These binders were tested against SpHof1-2 in the same assay as above.
Method in brief: as §1
In the case of FYHRPAPKPPVTKKV, the “SPOT peptide array binding signal intensity” value is reported as no more than 0.

Each binder was assayed against SpHof1-3 in the same assay as above.
Method in brief: as §1
For FYHRPAPKPPVTKKV, the “SPOT peptide array binding signal intensity” value was no more than 0.

Each binder was assayed against SpHse1 in the same assay as above.
Method in brief: as §1
With FYHRPAPKPPVTKKV the “SPOT peptide array binding signal intensity” value was no more than 0.

The binders below were run against SpLsb1 in the same assay as above.
Method in brief: as §1
FYHRPAPKPPVTKKV was tested, and the “SPOT peptide array binding signal intensity” value was 8.

Each binder was assayed against SpLsb4 in the same assay as above.
Method in brief: as §1
FYHRPAPKPPVTKKV was tested, and the “SPOT peptide array binding signal intensity” value was 54.

Each binder was assayed against SpMyo1 in the same assay as above.
Method in brief: as §1
For FYHRPAPKPPVTKKV, the “SPOT peptide array binding signal intensity” value was 132.

The binders below were run against SpNbp2 in the same assay as above.
Method in brief: as §1
With FYHRPAPKPPVTKKV the “SPOT peptide array binding signal intensity” value was 9.

These binders were tested against SpPex13 in the same assay as above.
Method in brief: as §1
For FYHRPAPKPPVTKKV, the “SPOT peptide array binding signal intensity” value was 6.

What follows are binders tested against SpRvs167 in the same assay as above.
Method in brief: as §1
FYHRPAPKPPVTKKV was tested, and the “SPOT peptide array binding signal intensity” value was 9.33.

The binders below were run against SpSla1-D1-D2 in the same assay as above.
Method in brief: as §1
In the case of FYHRPAPKPPVTKKV, the “SPOT peptide array binding signal intensity” value is reported as no more than 0.

These binders were tested against SpSla1-D3 in the same assay as above.
Method in brief: as §1
FYHRPAPKPPVTKKV was tested, and the “SPOT peptide array binding signal intensity” value was no more than 0.
